About 7,900 targets were measured; listed, in parts, are those with a hit and a random draw of the rest. About 0.6% of all pairs of compound and target were hits.
Key:
Test in all cases: log2 fold change, soluble protein after heating vs DMSO (PISA); higher = thermal stabilisation; K562 cells, 10 uM, 30 min; active = over 0.2 and 3.5 SD of the protein, either way, in both replicates (recomputed)
[1] = compound: COC1=CC=C(C=C1)CN2C=CC3=C2C=C(C=C3)C(=O)NO
Method in brief: (§1)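 K562 cells at 2×10^6 cells/mL were exposed to 10 μM compound for 30 min, then aliquots were heated for 3 min across 48°C-58°C, pooled, and extracted in PBS containing 0.5% NP-40 at 4°C. The supernatant after 21,000xg for 90 min was taken as soluble protein and measured by TMTpro 16plex LC-MS/MS with channel sums equalised. Thermal stability is reported relative to control samples, with values from duplicates. Fold changes are given on a log2 scale.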

filanesib = compound: CON(C)C(=O)N1N=C(c2cc(F)ccc2F)S[C@@]1(CCCN)c1ccccc1 [filanesib]
Method in brief: as §1

zotarolimus = compound: CO[C@H]1C[C@@H]2CC[C@@H](C)[C@@](O)(O2)C(=O)C(=O)N2CCCC[C@H]2C(=O)O[C@H]([C@H](C)C[C@@H]2CC[C@H](n3cnnn3)[C@H](OC)C2)CC(=O)[C@H](C)/C=C(\C)[C@@H](O)[C@@H](OC)C(=O)[C@H](C)C[C@H](C)/C=C/C=C/C=C/1C [zotarolimus]
Method in brief: as §1

idasanutlin = compound: COc1cc(C(=O)O)ccc1NC(=O)[C@@H]1N[C@@H](CC(C)(C)C)[C@](C#N)(c2ccc(Cl)cc2F)[C@H]1c1cccc(Cl)c1F [idasanutlin]
Method in brief: as §1

alisertib = compound: COc1cc(Nc2ncc3c(n2)-c2ccc(Cl)cc2C(c2c(F)cccc2OC)=NC3)ccc1C(=O)O [alisertib]
Method in brief: as §1

[2] = compound: COc1cc2nc(-c3cc(F)ccc3O)nc(N[C@@H]3CNC[C@H]3C(C)(C)O)c2cc1OC
Method in brief: as §1

gefitinib = compound: COc1cc2ncnc(Nc3ccc(F)c(Cl)c3)c2cc1OCCCN1CCOCC1 [gefitinib]
Method in brief: as §1

[3] = compound: COc1cccc2cc(-c3nc([C@H]4CC[C@H](C(=O)O)CC4)n4ncnc(N)c34)[nH]c12
Method in brief: as §1

lapatinib = compound: CS(=O)(=O)CCNCc1ccc(-c2ccc3ncnc(Nc4ccc(OCc5cccc(F)c5)c(Cl)c4)c3c2)o1 [lapatinib]
Method in brief: as §1

pictilisib = compound: CS(=O)(=O)N1CCN(Cc2cc3nc(-c4cccc5[nH]ncc45)nc(N4CCOCC4)c3s2)CC1 [pictilisib]
Method in brief: as §1

Measured: log2 fold change

TMEM120A (UniProt Q9BXJ8)
inactive: [1] -0.2 | filanesib -0.049 | zotarolimus 0.038 | idasanutlin -0.217 | alisertib -0.08 | [2] -0.08 | gefitinib 0.113 | [3] -0.02 | lapatinib 0.06 | pictilisib -0.094

TTI2 (UniProt Q6NXR4)
inactive: [1] 0.012 | filanesib 0.06 | zotarolimus -0.008 | idasanutlin -0.04 | alisertib 0.028 | [2] -0.034 | gefitinib -0.081 | [3] -0.025 | lapatinib 0.033

USP14 (UniProt P54578)
inactive: [1] 0.023 | filanesib -0.035 | zotarolimus 0.04 | idasanutlin -0.051 | alisertib -0.057 | [2] -0.008 | gefitinib 0.007 | [3] -0.043 | lapatinib 0.031 | pictilisib 0.026

WASH2P (UniProt Q6VEQ5)
inactive: [1] 0.007 | filanesib -0.067 | zotarolimus -0.029 | idasanutlin -0.055 | alisertib -0.027 | [2] 0.067 | gefitinib 0.001 | [3] -0.036 | lapatinib 0.016 | pictilisib 0.053

USP15 (UniProt Q9Y4E8)
inactive: [1] 0.027 | filanesib -0.004 | zotarolimus 0.051 | idasanutlin -0.018 | alisertib -0.043 | [2] 0.016 | gefitinib 0.028 | [3] -0.05 | lapatinib -0.021 | pictilisib -0.027

WDR11 (UniProt Q9BZH6)
Sequence of UniProt Q9BZH6 (Q9BZH6 whole entry, looked up): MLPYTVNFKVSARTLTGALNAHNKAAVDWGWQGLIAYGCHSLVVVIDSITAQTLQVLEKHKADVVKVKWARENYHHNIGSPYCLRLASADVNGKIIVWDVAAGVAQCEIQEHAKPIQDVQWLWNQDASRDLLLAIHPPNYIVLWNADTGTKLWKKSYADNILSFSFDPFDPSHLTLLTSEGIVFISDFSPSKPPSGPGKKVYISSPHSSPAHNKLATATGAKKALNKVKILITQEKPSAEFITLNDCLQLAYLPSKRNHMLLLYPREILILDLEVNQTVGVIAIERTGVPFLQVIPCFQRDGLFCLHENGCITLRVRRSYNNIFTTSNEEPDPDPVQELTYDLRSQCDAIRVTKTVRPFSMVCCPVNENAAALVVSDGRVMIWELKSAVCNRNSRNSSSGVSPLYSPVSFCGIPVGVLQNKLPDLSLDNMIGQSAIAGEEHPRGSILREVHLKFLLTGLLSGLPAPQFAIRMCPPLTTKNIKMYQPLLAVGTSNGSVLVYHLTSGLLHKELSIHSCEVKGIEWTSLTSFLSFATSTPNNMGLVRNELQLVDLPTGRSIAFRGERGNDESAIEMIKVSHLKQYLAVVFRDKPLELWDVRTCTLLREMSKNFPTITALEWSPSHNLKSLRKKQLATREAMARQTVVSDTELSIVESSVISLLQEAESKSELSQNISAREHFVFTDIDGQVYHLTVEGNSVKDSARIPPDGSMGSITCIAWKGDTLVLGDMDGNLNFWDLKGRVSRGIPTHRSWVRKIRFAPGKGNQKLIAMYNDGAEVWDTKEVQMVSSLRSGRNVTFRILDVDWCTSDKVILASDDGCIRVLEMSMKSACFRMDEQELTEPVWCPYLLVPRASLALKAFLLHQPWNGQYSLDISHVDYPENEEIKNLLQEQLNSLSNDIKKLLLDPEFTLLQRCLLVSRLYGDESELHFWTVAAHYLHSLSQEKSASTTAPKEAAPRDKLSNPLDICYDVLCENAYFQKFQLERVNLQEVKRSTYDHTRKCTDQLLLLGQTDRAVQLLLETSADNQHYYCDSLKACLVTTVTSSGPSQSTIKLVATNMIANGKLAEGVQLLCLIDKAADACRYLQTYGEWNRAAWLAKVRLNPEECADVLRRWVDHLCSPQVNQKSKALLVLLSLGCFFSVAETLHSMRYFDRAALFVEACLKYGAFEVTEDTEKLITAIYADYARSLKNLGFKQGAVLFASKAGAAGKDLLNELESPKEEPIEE
inactive: [1] -0.069 | filanesib 0.027 | zotarolimus -0.058 | idasanutlin -0.124 | alisertib -0.062 | [2] 0.104 | gefitinib -0.016 | [3] 0.094 | lapatinib -0.094 | pictilisib 0.094

XPO5 (UniProt Q9HAV4)
Sequence of UniProt Q9HAV4 (Q9HAV4 whole entry, looked up): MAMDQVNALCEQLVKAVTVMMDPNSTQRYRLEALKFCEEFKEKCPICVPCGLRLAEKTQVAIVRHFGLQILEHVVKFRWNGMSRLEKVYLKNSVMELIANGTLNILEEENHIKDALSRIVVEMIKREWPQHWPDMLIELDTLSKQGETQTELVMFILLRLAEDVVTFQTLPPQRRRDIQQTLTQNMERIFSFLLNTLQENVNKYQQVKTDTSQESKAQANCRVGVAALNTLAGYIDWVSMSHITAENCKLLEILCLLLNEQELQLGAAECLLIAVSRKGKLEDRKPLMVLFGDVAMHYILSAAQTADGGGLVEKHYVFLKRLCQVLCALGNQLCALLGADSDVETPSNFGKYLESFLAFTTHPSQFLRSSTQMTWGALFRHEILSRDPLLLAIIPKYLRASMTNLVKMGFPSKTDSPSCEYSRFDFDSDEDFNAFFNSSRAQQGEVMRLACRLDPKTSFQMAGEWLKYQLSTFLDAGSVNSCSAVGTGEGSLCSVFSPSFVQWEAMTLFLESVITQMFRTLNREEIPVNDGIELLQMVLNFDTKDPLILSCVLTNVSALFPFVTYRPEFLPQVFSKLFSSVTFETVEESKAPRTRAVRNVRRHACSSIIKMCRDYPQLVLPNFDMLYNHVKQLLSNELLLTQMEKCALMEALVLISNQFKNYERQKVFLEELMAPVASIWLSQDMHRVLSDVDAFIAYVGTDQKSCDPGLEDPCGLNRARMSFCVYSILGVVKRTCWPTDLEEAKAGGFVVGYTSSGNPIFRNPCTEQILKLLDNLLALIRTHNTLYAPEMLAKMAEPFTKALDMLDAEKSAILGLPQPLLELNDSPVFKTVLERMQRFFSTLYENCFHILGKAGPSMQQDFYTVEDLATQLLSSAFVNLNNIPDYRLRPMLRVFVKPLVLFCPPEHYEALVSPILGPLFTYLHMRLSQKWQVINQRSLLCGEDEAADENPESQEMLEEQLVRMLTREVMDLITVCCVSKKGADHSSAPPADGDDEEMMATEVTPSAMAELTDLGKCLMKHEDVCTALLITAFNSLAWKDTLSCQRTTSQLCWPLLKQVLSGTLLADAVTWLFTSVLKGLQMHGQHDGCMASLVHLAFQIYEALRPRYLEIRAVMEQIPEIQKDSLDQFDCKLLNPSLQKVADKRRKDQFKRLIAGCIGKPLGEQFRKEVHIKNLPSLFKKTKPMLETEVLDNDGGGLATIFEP
inactive: [1] 0.019 | filanesib -0.122 | zotarolimus 0.023 | idasanutlin -0.055 | alisertib -0.008 | [2] -0.068 | gefitinib -0.008 | [3] -0.052 | lapatinib -0.004 | pictilisib -0.034

WASHC3 (UniProt Q9Y3C0)
Sequence of UniProt Q9Y3C0 (Q9Y3C0 whole entry, looked up): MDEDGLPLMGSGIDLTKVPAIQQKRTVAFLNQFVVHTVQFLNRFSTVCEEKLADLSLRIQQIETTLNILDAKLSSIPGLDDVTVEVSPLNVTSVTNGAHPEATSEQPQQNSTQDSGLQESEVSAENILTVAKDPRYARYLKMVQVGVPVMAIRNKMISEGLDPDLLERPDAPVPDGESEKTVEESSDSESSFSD
inactive: [1] 0.108 | filanesib -0.061 | zotarolimus 0.001 | idasanutlin 0.068 | alisertib 0.077 | [2] 0.002 | gefitinib -0.014 | [3] 0.042 | lapatinib -0.029 | pictilisib 0.05

USP34 (UniProt Q70CQ2)
inactive: [1] 0.021 | filanesib 0.011 | zotarolimus -0.03 | idasanutlin -0.239 | alisertib 0.021 | [2] 0 | gefitinib -0.024 | [3] -0.073 | lapatinib 0.011 | pictilisib 0.135

VRK2 (UniProt Q86Y07)
inactive: [1] -0.009 | filanesib 0.075 | zotarolimus 0 | idasanutlin -0.066 | alisertib 0.042 | [2] 0.003 | gefitinib 0.018 | [3] -0.027 | lapatinib -0.003 | pictilisib -0.06

TMEM179B (UniProt Q7Z7N9)
Sequence of UniProt Q7Z7N9 (Q7Z7N9 whole entry, looked up): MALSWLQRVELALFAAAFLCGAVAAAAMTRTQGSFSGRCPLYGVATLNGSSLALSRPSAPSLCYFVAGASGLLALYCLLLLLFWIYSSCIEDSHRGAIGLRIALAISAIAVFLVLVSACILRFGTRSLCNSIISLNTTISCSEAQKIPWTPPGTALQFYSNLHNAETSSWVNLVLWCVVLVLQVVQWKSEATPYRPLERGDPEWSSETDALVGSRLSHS
inactive: [1] -0.019 | filanesib -0.162 | zotarolimus -0.205 | idasanutlin 0.088 | alisertib -0.007 | [2] -0.03 | gefitinib 0.039 | [3] 0.175 | lapatinib 0.032 | pictilisib 0.036

TOMM5 isoform 2 (UniProt Q8N4H5)
Sequence of UniProt Q8N4H5 (Q8N4H5 whole entry, looked up): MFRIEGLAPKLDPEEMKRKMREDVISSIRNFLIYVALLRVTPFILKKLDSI
inactive: [1] -0.027 | filanesib 0.079 | zotarolimus 0.045 | idasanutlin 0.137 | alisertib -0.141 | [2] -0.021 | gefitinib 0.073 | [3] 0.044 | lapatinib -0.016 | pictilisib -0.086

UCHL5 isoform 3 (UniProt Q9Y5K5)
inactive: [1] 0.229 | filanesib -0.13 | zotarolimus 0.227 | idasanutlin 0.057 | alisertib 0.072 | [2] 0.036 | gefitinib -0.04 | [3] 0.16 | lapatinib -0.07

TTI1 (UniProt O43156)
inactive: [1] -0.031 | filanesib 0.081 | zotarolimus 0.091 | idasanutlin -0.097 | alisertib -0.112 | [2] 0.02 | gefitinib -0.057 | [3] -0.019 | lapatinib -0.008 | pictilisib 0.049

TMEM70 (UniProt Q9BUB7)
inactive: [1] -0.041 | filanesib -0.157 | zotarolimus -0.009 | idasanutlin -0.016 | alisertib 0.126 | [2] -0.118 | gefitinib -0.026 | [3] 0.106 | lapatinib -0.039 | pictilisib 0.059

VPS52 (UniProt Q8N1B4)
inactive: [1] -0.003 | filanesib 0.017 | zotarolimus 0.044 | idasanutlin 0.088 | alisertib -0.069 | [2] 0.058 | gefitinib 0.014 | [3] -0.022 | lapatinib -0.043 | pictilisib -0.02

UPF3B (UniProt Q9BZI7)
inactive: [1] -0.044 | filanesib 0.26 | zotarolimus -0.015 | idasanutlin 0.209 | alisertib -0.048 | [2] 0.187 | gefitinib 0.061 | [3] -0.114 | lapatinib 0.234 | pictilisib -0.058

TMEM106B (UniProt Q9NUM4)
inactive: [1] 0.021 | filanesib 0.06 | zotarolimus -0.082 | idasanutlin -0.032 | alisertib -0.012 | [2] -0.027 | gefitinib 0.04 | [3] 0.057 | lapatinib -0.005 | pictilisib 0.027

TPP1 (UniProt O14773)
Sequence of UniProt O14773 (O14773 whole entry, looked up): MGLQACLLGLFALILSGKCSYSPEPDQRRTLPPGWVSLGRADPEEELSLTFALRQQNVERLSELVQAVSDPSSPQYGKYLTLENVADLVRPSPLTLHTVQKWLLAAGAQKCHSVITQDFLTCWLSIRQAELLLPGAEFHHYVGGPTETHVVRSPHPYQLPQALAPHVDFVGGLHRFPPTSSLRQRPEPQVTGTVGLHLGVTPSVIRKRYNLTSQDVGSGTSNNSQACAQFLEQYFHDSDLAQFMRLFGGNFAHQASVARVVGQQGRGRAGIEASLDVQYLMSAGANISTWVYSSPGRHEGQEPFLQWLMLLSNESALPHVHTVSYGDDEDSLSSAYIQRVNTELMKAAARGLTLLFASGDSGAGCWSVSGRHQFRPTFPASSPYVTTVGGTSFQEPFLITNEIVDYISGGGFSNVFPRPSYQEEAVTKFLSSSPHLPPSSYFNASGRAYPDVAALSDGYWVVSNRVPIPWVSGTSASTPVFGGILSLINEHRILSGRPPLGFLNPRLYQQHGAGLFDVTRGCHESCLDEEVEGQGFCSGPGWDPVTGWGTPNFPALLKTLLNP
inactive: [1] 0.024 | filanesib -0.175 | zotarolimus 0 | idasanutlin -0.008 | alisertib 0.168 | [2] -0.072 | gefitinib -0.039 | [3] 0.087 | lapatinib -0.026 | pictilisib 0.011

VPS35L (UniProt Q7Z3J2)
inactive: [1] 0.028 | filanesib 0.049 | zotarolimus -0.016 | idasanutlin -0.118 | alisertib 0.041 | [2] 0.058 | gefitinib 0.059 | [3] -0.032 | lapatinib -0.05 | pictilisib 0.061

XPNPEP3 (UniProt Q9NQH7)
inactive: [1] -0.12 | filanesib -0.082 | zotarolimus -0.021 | idasanutlin -0.032 | alisertib -0.011 | [2] 0.027 | gefitinib -0.002 | [3] 0.078 | lapatinib -0.024 | pictilisib 0.027

TXNL1 (UniProt O43396)
inactive: [1] 0.169 | filanesib 0.075 | zotarolimus 0.047 | idasanutlin -0.003 | alisertib -0.005 | [2] 0.084 | gefitinib 0.05 | [3] -0.001 | lapatinib 0.006 | pictilisib 0.017

WDR41 (UniProt Q9HAD4)
Sequence of UniProt Q9HAD4 (Q9HAD4 whole entry, looked up): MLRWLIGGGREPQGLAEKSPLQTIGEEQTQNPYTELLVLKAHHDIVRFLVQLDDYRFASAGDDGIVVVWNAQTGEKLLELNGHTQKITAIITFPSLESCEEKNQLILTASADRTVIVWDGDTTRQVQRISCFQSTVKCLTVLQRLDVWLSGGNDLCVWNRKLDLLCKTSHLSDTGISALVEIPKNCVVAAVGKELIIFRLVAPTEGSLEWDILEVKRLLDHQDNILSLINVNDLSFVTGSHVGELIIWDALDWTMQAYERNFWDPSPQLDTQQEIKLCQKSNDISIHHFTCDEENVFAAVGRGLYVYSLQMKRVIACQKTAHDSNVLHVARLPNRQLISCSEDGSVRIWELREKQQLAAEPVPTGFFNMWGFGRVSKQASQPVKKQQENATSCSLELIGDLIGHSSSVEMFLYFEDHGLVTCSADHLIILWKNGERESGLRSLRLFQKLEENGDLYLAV
inactive: [1] 0.025 | filanesib -0.154 | zotarolimus -0.007 | idasanutlin -0.031 | alisertib -0.072 | [2] -0.254 | gefitinib -0.002 | [3] 0.014 | lapatinib 0.049 | pictilisib -0.056

VPS33A (UniProt Q96AX1)
inactive: [1] 0.018 | filanesib -0.096 | zotarolimus 0.033 | idasanutlin -0.039 | alisertib -0.037 | [2] 0.014 | gefitinib -0.033 | [3] -0.039 | lapatinib 0.015 | pictilisib -0.083

WASHC2C, A0A096LPC5
inactive: [1] -0.072 | filanesib 0.057 | zotarolimus -0.062 | idasanutlin 0.146 | alisertib -0.042 | [2] 0.305 | gefitinib 0.018 | [3] 0.098 | lapatinib -0.141 | pictilisib 0.048

UFL1 (UniProt O94874)
inactive: [1] 0.029 | filanesib -0.022 | zotarolimus 0.025 | idasanutlin -0.108 | alisertib -0.074 | [2] 0.212 | gefitinib 0.003 | [3] -0.071 | lapatinib -0.017 | pictilisib 0.016

USP48 isoform 8 (UniProt Q86UV5)
Sequence of UniProt Q86UV5 (Q86UV5 whole entry, looked up): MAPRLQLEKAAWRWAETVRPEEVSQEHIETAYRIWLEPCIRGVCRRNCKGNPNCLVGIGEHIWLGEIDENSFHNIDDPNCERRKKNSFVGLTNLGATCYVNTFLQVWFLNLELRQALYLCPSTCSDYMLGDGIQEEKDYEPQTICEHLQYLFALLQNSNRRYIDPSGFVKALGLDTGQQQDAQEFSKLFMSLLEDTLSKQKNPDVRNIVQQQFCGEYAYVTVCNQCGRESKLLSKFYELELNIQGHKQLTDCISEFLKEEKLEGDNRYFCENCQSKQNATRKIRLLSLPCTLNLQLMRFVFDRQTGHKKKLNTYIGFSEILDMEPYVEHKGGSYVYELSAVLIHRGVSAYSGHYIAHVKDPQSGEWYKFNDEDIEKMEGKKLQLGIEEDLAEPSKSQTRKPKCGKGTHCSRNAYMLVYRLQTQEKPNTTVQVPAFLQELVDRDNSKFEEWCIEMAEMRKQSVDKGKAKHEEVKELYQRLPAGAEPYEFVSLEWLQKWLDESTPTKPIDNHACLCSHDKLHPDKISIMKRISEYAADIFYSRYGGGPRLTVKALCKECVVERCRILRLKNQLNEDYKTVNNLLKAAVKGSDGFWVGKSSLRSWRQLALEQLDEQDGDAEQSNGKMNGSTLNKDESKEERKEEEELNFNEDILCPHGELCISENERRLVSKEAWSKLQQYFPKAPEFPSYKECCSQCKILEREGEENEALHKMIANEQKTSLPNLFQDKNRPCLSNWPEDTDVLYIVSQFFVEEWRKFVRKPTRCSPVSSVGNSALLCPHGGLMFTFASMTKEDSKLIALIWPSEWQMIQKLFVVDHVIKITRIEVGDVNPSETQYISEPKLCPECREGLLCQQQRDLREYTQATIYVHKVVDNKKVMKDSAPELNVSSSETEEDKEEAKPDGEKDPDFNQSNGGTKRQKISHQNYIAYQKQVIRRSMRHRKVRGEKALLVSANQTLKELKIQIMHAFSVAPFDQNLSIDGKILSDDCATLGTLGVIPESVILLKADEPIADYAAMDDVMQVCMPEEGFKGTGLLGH
inactive: [1] 0.155 | filanesib -0.075 | zotarolimus 0.089 | idasanutlin -0.03 | alisertib 0.12 | [2] -0.267 | gefitinib 0.093 | [3] -0.018 | lapatinib 0.002 | pictilisib 0.016

— the supplement of paper PMC10849652
